According to PubChem BioAssay (NCI):
About 83,000 compounds went through this panel and 20% of them were active in at least one assay; those are over-represented in the sample as a whole.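 Single-concentration screen, 48 h exposure, 96-well plates. Endpoint: percent growth. Below 10 = active.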 Activity calls are given as the source filed them.

Columns and labels:
Experiment in all cases: NCI-60 one-dose screen, 48 h (100 = growth as untreated, 0 = no growth, -100 = all killed)
SK-MEL-2 melanoma = conditions: 10 µM unless noted
EKVX NSCLC = conditions: 10 µM unless noted
SN12C renal = conditions: 10 µM unless noted
UO-31 renal = conditions: 10 µM unless noted
TK-10 renal = conditions: 10 µM unless noted
ACHN renal = conditions: 10 µM unless noted
CAKI-1 renal = conditions: 10 µM unless noted
A498 renal = conditions: 10 µM unless noted
CCRF-CEM leukemia = conditions: 10 µM unless noted
MOLT-4 leukemia = conditions: 10 µM unless noted
SR leukemia = conditions: 10 µM unless noted
RPMI-8226 leukemia = conditions: 10 µM unless noted
OVCAR-8 ovarian = conditions: 10 µM unless noted
OVCAR-5 ovarian = conditions: 10 µM unless noted
SK-OV-3 ovarian = conditions: 10 µM unless noted
IGROV1 ovarian = conditions: 10 µM unless noted
OVCAR-3 ovarian = conditions: 10 µM unless noted
HS 578T breast = conditions: 10 µM unless noted
NCI/ADR-RES ovarian = conditions: 10 µM unless noted
OVCAR-4 ovarian = conditions: 10 µM

Row | Compound | growth (SK-MEL-2 melanoma) | growth (EKVX NSCLC) | growth (SN12C renal) | growth (UO-31 renal) | growth (TK-10 renal) | growth (ACHN renal) | growth (CAKI-1 renal) | growth (A498 renal) | growth (CCRF-CEM leukemia) | growth (MOLT-4 leukemia) | growth (SR leukemia) | growth (RPMI-8226 leukemia) | growth (OVCAR-8 ovarian) | growth (OVCAR-5 ovarian) | growth (SK-OV-3 ovarian) | growth (IGROV1 ovarian) | growth (OVCAR-3 ovarian) | growth (HS 578T breast) | growth (NCI/ADR-RES ovarian) | growth (OVCAR-4 ovarian)
1 | C=C(C)[C@@H]1CC[C@]2(COCCCN)CC[C@]3(C)[C@H](CC[C@@H]4[C@@](C)(CCCNCCCN)[C@H](C(=C)C)CC[C@]43C)[C@@H]12 | -59.3% [100 µM] (active) | -60.8% [100 µM] (active) | -52% [100 µM] (active) | -79.8% [100 µM] (active) | -62.4% [100 µM] (active) | -67.5% [100 µM] (active) | -77.1% [100 µM] (active) | -77% [100 µM] (active) | -26.9% [100 µM] (active) | -31.6% [100 µM] (active) | 44.4% [100 µM] (inactive) | -53.4% [100 µM] (active) | -56.7% [100 µM] (active) | -63.6% [100 µM] (active) | -60.4% [100 µM] (active) | -58.6% [100 µM] (active) | -53.3% [100 µM] (active) | -39.2% [100 µM] (active) | -53.6% [100 µM] (active) | –
2 | CCCCNC(=O)NS(=O)(=O)Cc1ccccc1 | 119% (inactive) | 122% (inactive) | 113% (inactive) | 82.8% (inactive) | 118% (inactive) | 106% (inactive) | 100% (inactive) | 110% (inactive) | 93.1% (inactive) | 97.5% (inactive) | 108% (inactive) | 95.8% (inactive) | 100% (inactive) | 108% (inactive) | 107% (inactive) | 97.3% (inactive) | 109% (inactive) | 107% (inactive) | 112% (inactive) | –
3 | Cc1cnc([C@]23CC[C@@H](C)[C@H](C)[C@H]2C2=CC[C@@H]4[C@@]5(C)Cc6c([nH]c7ccccc67)C(C)(C)[C@@H]5CC[C@@]4(C)[C@]2(C)CC3)o1 | 77.4% [100 µM] (inactive) | 74% [100 µM] (inactive) | 36.7% [100 µM] (inactive) | 39% [100 µM] (inactive) | 64.2% [100 µM] (inactive) | 42.7% [100 µM] (inactive) | 49.7% [100 µM] (inactive) | 91.9% [100 µM] (inactive) | 64% [100 µM] (inactive) | 50.5% [100 µM] (inactive) | 121% [100 µM] (inactive) | 26.6% [100 µM] (inactive) | 39.3% [100 µM] (inactive) | 59.7% [100 µM] (inactive) | 73.9% [100 µM] (inactive) | 25.9% [100 µM] (inactive) | – | 70.2% [100 µM] (inactive) | 68.3% [100 µM] (inactive) | –
4 | CC1(C)CC[C@]2(C(=O)O)CC[C@]3(C)[C@H](CC[C@@H]4[C@@]5(C)CCC(=O)C(C)(C)[C@@H]5CC[C@]43C)[C@H]2[C@H]1OC(=O)C(F)(F)F | -71.8% [100 µM] (active) | -69.6% [100 µM] (active) | -82.1% [100 µM] (active) | -96.4% [100 µM] (active) | -84.1% [100 µM] (active) | -94.1% [100 µM] (active) | -71.2% [100 µM] (active) | -81.2% [100 µM] (active) | -25% [100 µM] (active) | -26.4% [100 µM] (active) | 14.6% [100 µM] (inactive) | -42.9% [100 µM] (active) | -81.4% [100 µM] (active) | -53.1% [100 µM] (active) | -2.75% [100 µM] (active) | -64.7% [100 µM] (active) | -67.4% [100 µM] (active) | -42.1% [100 µM] (active) | -77.6% [100 µM] (active) | –
5 | Brc1ccc2c(c1)CN(C1CCCCC1)CO2 | 107% (inactive) | 101% (inactive) | 113% (inactive) | 78.9% (inactive) | 111% (inactive) | 98.9% (inactive) | 102% (inactive) | 100% (inactive) | 107% (inactive) | 99.7% (inactive) | 96.3% (inactive) | 103% (inactive) | 114% (inactive) | 97.9% (inactive) | 92.3% (inactive) | 107% (inactive) | 116% (inactive) | 91.7% (inactive) | 97.5% (inactive) | –
6 | CC1(C)C(=O)/C(=C\c2ccco2)C[C@]2(C)[C@H]3CC=C4[C@@H]5C[C@](C)(C(=O)O)CC[C@]5(C)CC[C@@]4(C)[C@]3(C)CC[C@@H]12 | -57.5% [100 µM] (active) | -71.4% [100 µM] (active) | -50.8% [100 µM] (active) | -95.5% [100 µM] (active) | -46.1% [100 µM] (active) | -79.9% [100 µM] (active) | -66.6% [100 µM] (active) | -89.2% [100 µM] (active) | -22.7% [100 µM] (active) | -21% [100 µM] (active) | 46.8% [100 µM] (inactive) | 0.425% [100 µM] (active) | -46.1% [100 µM] (active) | -46.2% [100 µM] (active) | -77.2% [100 µM] (active) | -61.9% [100 µM] (active) | -60.1% [100 µM] (active) | -16.2% [100 µM] (active) | -49.5% [100 µM] (active) | –
7 | C#CCNC(=O)CC[C@@H](C)[C@H]1CC[C@H]2[C@@H]3CC[C@@H]4CC(=O)CC[C@]4(C)[C@H]3CC[C@]12C | -57.1% [100 µM] (active) | -31.8% [100 µM] (active) | -72% [100 µM] (active) | -92.6% [100 µM] (active) | -16.8% [100 µM] (active) | -86.2% [100 µM] (active) | -59.4% [100 µM] (active) | -23.9% [100 µM] (active) | -34% [100 µM] (active) | -18.4% [100 µM] (active) | 24.9% [100 µM] (inactive) | -32.9% [100 µM] (active) | -21.7% [100 µM] (active) | -45.4% [100 µM] (active) | 11.3% [100 µM] (inactive) | -64% [100 µM] (active) | -72.6% [100 µM] (active) | -28.3% [100 µM] (active) | -28.7% [100 µM] (active) | –
8 | Cc1ccc(Oc2c(/C=N/NC(=O)Cn3c(=O)sc4ccccc43)c(C)nn2-c2ccccc2)cc1 | 75.5% (inactive) | 38% (inactive) | 29.5% (inactive) | 25.8% (inactive) | 62.4% (inactive) | 43.2% (inactive) | 28.8% (inactive) | 78.2% (inactive) | 40.8% (inactive) | 8.72% (active) | 41.8% (inactive) | – | 54.8% (inactive) | 74.1% (inactive) | 66.6% (inactive) | 44.4% (inactive) | 54.2% (inactive) | 63.2% (inactive) | 50.2% (inactive) | 46.2% (inactive)
9 | CO[C@H]1CC[C@@]2(C)C(=CC[C@H]3[C@@H]4C[C@H](O)C[C@@]4(C)CC[C@@H]32)C1 | 67.2% (inactive) | 76.4% (inactive) | 64.8% (inactive) | 66.1% (inactive) | 58.9% (inactive) | 69.6% (inactive) | 42.8% (inactive) | 55.8% (inactive) | 19.3% (inactive) | 33.5% (inactive) | 14.1% (inactive) | 54.5% (inactive) | 82.5% (inactive) | 102% (inactive) | 39.1% (inactive) | 53.8% (inactive) | 28.7% (inactive) | 60.8% (inactive) | 39.1% (inactive) | –
10 | CC1(C)CC[C@]2(C(=O)O)CC[C@]3(C)C(=CC[C@@H]4[C@@]5(C)C/C(=C/c6ccco6)C(=O)C(C)(C)[C@@H]5CC[C@]43C)[C@@H]2C1 | -69.3% [100 µM] (active) | -19.6% [100 µM] (active) | -52.3% [100 µM] (active) | -98.1% [100 µM] (active) | -19.1% [100 µM] (active) | -71.8% [100 µM] (active) | -35% [100 µM] (active) | -42.5% [100 µM] (active) | 4.17% [100 µM] (active) | 2.21% [100 µM] (active) | 21.7% [100 µM] (inactive) | 0.316% [100 µM] (active) | 9.39% [100 µM] (active) | -64.2% [100 µM] (active) | 0.149% [100 µM] (active) | -38.7% [100 µM] (active) | -70% [100 µM] (active) | -5.24% [100 µM] (active) | -12.6% [100 µM] (active) | –
11 | CC1(C)OC2[C@@H](CNC(=O)NC(=O)NC(=O)CI)O[C@@H](n3cnc4c(NC(=O)Nc5ccccc5)ncnc43)[C@H]2O1 (stereo partly drawn) | 95.4% (inactive) | 77.3% (inactive) | 82.8% (inactive) | -78.6% (active) | 102% (inactive) | 66.2% (inactive) | -69% (active) | 99.4% (inactive) | -44% (active) | -23.6% (active) | -50.8% (active) | – | 75.9% (inactive) | 93% (inactive) | 105% (inactive) | 15.5% (inactive) | -32.6% (active) | 98.7% (inactive) | 84.6% (inactive) | 73.5% (inactive)
